{"source": "PubChem BioAssay (NCATS)", "key": {"[1]": {"experiment": "qHTS for compounds that reverse cellular toxicity of Amyloid beta (A-beta) peptide in yeast: LOPAC Validation Assay (AID 720559)", "outline": "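Yeast expressing toxic A-beta grown with pinned compounds at 30 C for 48 hr. Growth measured as absorbance at 600 nm; data normalized to DMSO and to an equimolar FeCl3/clioquinol mixture as positive control.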"}, "[2]": {"experiment": "qHTS for Activators of Parkin Expression: LOPAC Validation Assay (NLuc Reporter) (AID 720572)", "outline": "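Cells harboring the Parkin-promoter coincidence reporter were treated for 24 h at seven concentrations. NLuc output was measured sequentially after the FLuc channel and scaled between DMSO and positive control values.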"}, "[3]": {"target": "T1, Hexokinase-4 (Homo sapiens) + Glucokinase regulatory protein (Homo sapiens) (UniProt P35557+Q14397)", "T1 sequence (P35557 whole entry, looked up)": "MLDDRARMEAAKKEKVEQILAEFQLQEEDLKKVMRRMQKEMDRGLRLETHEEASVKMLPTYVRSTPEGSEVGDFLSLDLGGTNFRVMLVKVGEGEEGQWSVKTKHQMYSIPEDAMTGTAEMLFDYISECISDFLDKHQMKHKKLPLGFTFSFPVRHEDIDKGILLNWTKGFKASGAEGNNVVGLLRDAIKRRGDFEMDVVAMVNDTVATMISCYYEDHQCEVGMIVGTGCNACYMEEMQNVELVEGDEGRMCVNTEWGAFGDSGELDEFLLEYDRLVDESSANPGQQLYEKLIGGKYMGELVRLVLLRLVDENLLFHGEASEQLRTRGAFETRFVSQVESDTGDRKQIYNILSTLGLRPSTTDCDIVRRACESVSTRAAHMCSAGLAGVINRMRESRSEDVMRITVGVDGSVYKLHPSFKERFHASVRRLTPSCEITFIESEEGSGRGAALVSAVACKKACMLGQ", "T1 sequence (Q14397 whole entry, looked up)": "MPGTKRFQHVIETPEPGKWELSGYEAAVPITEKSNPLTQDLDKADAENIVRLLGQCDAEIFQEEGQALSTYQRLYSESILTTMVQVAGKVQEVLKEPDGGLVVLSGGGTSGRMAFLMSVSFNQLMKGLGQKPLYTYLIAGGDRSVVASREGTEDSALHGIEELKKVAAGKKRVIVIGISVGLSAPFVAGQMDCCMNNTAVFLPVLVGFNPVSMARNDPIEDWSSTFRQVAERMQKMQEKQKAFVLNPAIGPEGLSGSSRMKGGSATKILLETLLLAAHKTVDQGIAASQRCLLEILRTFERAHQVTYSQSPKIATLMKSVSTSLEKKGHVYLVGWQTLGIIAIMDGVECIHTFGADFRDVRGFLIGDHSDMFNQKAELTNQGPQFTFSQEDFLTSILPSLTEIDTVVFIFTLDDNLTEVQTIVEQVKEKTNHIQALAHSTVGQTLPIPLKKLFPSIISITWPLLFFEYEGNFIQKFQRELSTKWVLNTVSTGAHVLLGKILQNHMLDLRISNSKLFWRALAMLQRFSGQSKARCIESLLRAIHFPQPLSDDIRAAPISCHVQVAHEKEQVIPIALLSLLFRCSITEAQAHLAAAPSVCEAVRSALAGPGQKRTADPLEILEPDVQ", "experiment": "qHTS assay for inhibitors of recombinant human GCK-GKRP interaction: Diaphorase-coupled assay (AID 743205)", "outline": "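Compounds pre-incubated 20 min with substrate, then 10 nM GST-GCK with 10 nM FLAG-GKRP added. GCK activity coupled via G6PDH and diaphorase to resorufin (5 mM glucose, 0.4 mM ATP, 0.15 mM NADP+, pH 7.6), read kinetically over 30 minutes at Ex 525/Em 590 nm.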"}, "[4]": {"target": "T1, Hexokinase-4 (Homo sapiens) + Glucokinase regulatory protein (Homo sapiens)", "experiment": "qHTS assay for inhibitors of recombinant human GCK-GKRP interaction: ADP-Glo assay (AID 743206)", "outline": "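Pin-transferred compounds meet a 15 nM GST-GCK/15 nM FLAG-GKRP/2 uM S6P mix (dispense concentrations). ATP is then added to 0.4 mM final with 5 mM glucose, and the reaction runs 60 min at room temperature. ADP is quantified luminescently.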"}, "[5]": {"experiment": "qHTS Assay for Identifying Gametocytocidal Compounds (AID 743244); further: potency means the concentration at half of the fitted maximal effect;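 on max response: actives lower the fluorescent signal which means gametocytes are killed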", "settings": "P. falciparum 3D7 stage III-V gametocytes, alamarBlue, 72 h; max response: active compounds read low", "outline": "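A resazurin-based viability read-out was applied to mature P. falciparum gametocytes: 72 h compound treatment, then 24 h dye incubation, with falling fluorescence signalling gametocytocidal effect.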"}}, "note": "“And” between values parts separate entries of the source, which are not always exact repeats. Identical values can stand only once. A number with no mark means an inactive call. Results filed as inconclusive are left out. Entries that show only a call come without a potency. The source made the active and inactive calls. The call rests on the fitted dose curve; in most records, active means well fitted curve in the direction sought with a large enough effect; inconclusive means small, poorly fitted or top-dose-only effect, or another doubt; inactive means no such curve, though single readings can be large; an effect the other way counts as inactive or inconclusive."}
{"smiles": "COc1cc2ncnc(Nc3cccc(Cl)c3)c2cc1OC", "values": [{"measurement": "outcome", "setting": "[1]", "result": "inactive"}, {"measurement": "outcome", "setting": "[2]", "result": "inactive"}, {"measurement": "outcome", "setting": "[3]", "result": "inactive"}, {"measurement": "outcome", "setting": "[4]", "result": "inactive"}, {"measurement": "max response", "setting": "[5]", "result": 13.8, "unit": "%"}]}
{"smiles": "CC1(C)[C@H](C(=O)O)N2C(=O)C[C@H]2S1(=O)=O", "values": [{"measurement": "max response", "setting": "[5]", "result": 0.138, "unit": "%"}]}
{"smiles": "CCN(C)C(=O)Oc1cccc([C@H](C)N(C)C)c1", "values": [{"measurement": "max response", "setting": "[5]", "result": -3.35, "unit": "%"}]}
{"smiles": "O=C(O)C1CCCN(CCC=C(c2ccccc2)c2ccccc2)C1", "note": "(stereo not drawn)", "values": [{"measurement": "outcome", "setting": "[1]", "result": "inactive"}, {"measurement": "outcome", "setting": "[2]", "result": "inactive"}, {"measurement": "outcome", "setting": "[3]", "result": "inactive"}, {"measurement": "outcome", "setting": "[4]", "result": "inactive"}, {"measurement": "max response", "setting": "[5]", "result": 17.5, "unit": "%"}]}
{"smiles": "Oc1c(Cl)cc(Cl)c2cccnc12", "values": [{"measurement": "Potency", "setting": "[5]", "result": "7.08 µM (active)"}]}
{"smiles": "Nc1nc(N)nc(-c2cc(Cl)ccc2Cl)n1", "values": [{"measurement": "max response", "setting": "[5]", "result": 11.2, "unit": "%"}]}
{"smiles": "CC(C)OC(=O)C(C(=O)OC(C)C)=C1SC=CS1", "values": [{"measurement": "max response", "setting": "[5]", "result": 13.6, "unit": "%"}]}
{"smiles": "COc1ccccc1OCC(O)COC(N)=O", "note": "(stereo not drawn)", "values": [{"measurement": "max response", "setting": "[5]", "result": -1.63, "unit": "%"}]}
{"smiles": "CC(C(=O)O)c1ccc2c(c1)CC(=O)c1ccccc1S2", "note": "(stereo not drawn)", "values": [{"measurement": "max response", "setting": "[5]", "result": 43, "unit": "%"}]}
{"smiles": "CCN1CCCC1CNC(=O)c1cc(S(N)(=O)=O)ccc1OC", "note": "(stereo not drawn)", "values": [{"measurement": "outcome", "setting": "[1]", "result": "inactive"}, {"measurement": "outcome", "setting": "[2]", "result": "inactive"}, {"measurement": "outcome", "setting": "[3]", "result": "inactive"}, {"measurement": "outcome", "setting": "[4]", "result": "inactive"}, {"measurement": "max response", "setting": "[5]", "result": 13, "unit": "%"}]}
{"smiles": "CCN(CC)CC#CCOC(=O)C(O)(c1ccccc1)C1CCCCC1", "note": "(stereo not drawn)", "values": [{"measurement": "outcome", "setting": "[1]", "result": "inactive"}, {"measurement": "outcome", "setting": "[2]", "result": "inactive"}, {"measurement": "outcome", "setting": "[3]", "result": "inactive"}, {"measurement": "outcome", "setting": "[4]", "result": "inactive"}, {"measurement": "max response", "setting": "[5]", "result": "-0.0303% and 25.9%"}]}
{"smiles": "CC1=CC(=O)c2ccccc2C1=O", "values": [{"measurement": "Potency", "setting": "[5]", "result": "12.6 µM (active)"}]}
{"smiles": "CO[C@@H]1[C@@H](OC(N)=O)[C@@H](O)[C@H](Oc2ccc3c(O)c(NC(=O)c4ccc(O)c(CC=C(C)C)c4)c(=O)oc3c2C)OC1(C)C", "values": [{"measurement": "max response", "setting": "[5]", "result": 1.46, "unit": "%"}]}
{"smiles": "COC(=O)Nc1nc2ccc(C(=O)c3ccccc3)cc2[nH]1", "values": [{"measurement": "max response", "setting": "[5]", "result": -6.13, "unit": "%"}]}
{"smiles": "CN(C)CCc1c[nH]c2ccc(CS(=O)(=O)N3CCCC3)cc12", "values": [{"measurement": "max response", "setting": "[5]", "result": 1.18, "unit": "%"}]}
{"smiles": "CO[C@@]12[C@H](COC(N)=O)C3=C(C(=O)C(C)=C(N)C3=O)N1C[C@@H]1N[C@@H]12", "values": [{"measurement": "max response", "setting": "[5]", "result": -9.88, "unit": "%"}]}
{"smiles": "CC(C)NCC(O)c1ccc(NS(C)(=O)=O)cc1", "note": "(stereo not drawn)", "values": [{"measurement": "outcome", "setting": "[1]", "result": "inactive"}, {"measurement": "outcome", "setting": "[2]", "result": "inactive"}, {"measurement": "outcome", "setting": "[3]", "result": "inactive"}, {"measurement": "outcome", "setting": "[4]", "result": "inactive"}, {"measurement": "max response", "setting": "[5]", "result": "-0.473% and -8.06% and 37.8%"}]}
{"smiles": "COc1c(N2CCNC(C)C2)c(F)cc2c(=O)c(C(=O)O)cn(C3CC3)c12", "note": "(stereo not drawn)", "values": [{"measurement": "max response", "setting": "[5]", "result": -5.93, "unit": "%"}]}
{"smiles": "CCCCS(=N)(=O)CCC(N)C(=O)O", "note": "(stereo not drawn)", "values": [{"measurement": "outcome", "setting": "[1]", "result": "inactive"}, {"measurement": "outcome", "setting": "[2]", "result": "inactive"}, {"measurement": "outcome", "setting": "[3]", "result": "inactive"}, {"measurement": "outcome", "setting": "[4]", "result": "inactive"}, {"measurement": "max response", "setting": "[5]", "result": -16.7, "unit": "%"}]}
{"smiles": "OCc1ccc(-c2nn(Cc3ccccc3)c3ccccc23)o1", "values": [{"measurement": "outcome", "setting": "[1]", "result": "inactive"}, {"measurement": "outcome", "setting": "[2]", "result": "inactive"}, {"measurement": "outcome", "setting": "[3]", "result": "inactive"}, {"measurement": "outcome", "setting": "[4]", "result": "inactive"}, {"measurement": "max response", "setting": "[5]", "result": -5.09, "unit": "%"}]}
{"smiles": "N[C@@H](C(=O)N[C@@H]1C(=O)N2C(C(=O)O)=C(Cl)CS[C@H]12)c1ccccc1", "values": [{"measurement": "max response", "setting": "[5]", "result": 19.9, "unit": "%"}]}
{"smiles": "CC(C)Cn1cnc2c(N)nc3ccccc3c21", "values": [{"measurement": "max response", "setting": "[5]", "result": -6.2, "unit": "%"}]}
{"smiles": "CC(C)(Sc1cc(C(C)(C)C)c(O)c(C(C)(C)C)c1)Sc1cc(C(C)(C)C)c(O)c(C(C)(C)C)c1", "values": [{"measurement": "max response", "setting": "[5]", "result": -1.03, "unit": "%"}]}
{"smiles": "CCCc1cc(C(N)=S)ccn1", "values": [{"measurement": "max response", "setting": "[5]", "result": 4.17, "unit": "%"}]}
{"smiles": "NC(=O)c1cccc(N)c1", "values": [{"measurement": "outcome", "setting": "[1]", "result": "inactive"}, {"measurement": "outcome", "setting": "[2]", "result": "inactive"}, {"measurement": "outcome", "setting": "[3]", "result": "inactive"}, {"measurement": "outcome", "setting": "[4]", "result": "inactive"}, {"measurement": "max response", "setting": "[5]", "result": 25.5, "unit": "%"}]}
{"smiles": "O=NN(CCCl)C(=O)NC1CCCCC1", "values": [{"measurement": "max response", "setting": "[5]", "result": -7.36, "unit": "%"}]}
{"smiles": "CCn1cc(C(=O)O)c(=O)c2cc(F)c(N3CCNCC3)nc21", "values": [{"measurement": "max response", "setting": "[5]", "result": 0.203, "unit": "%"}]}
{"smiles": "COC(=O)Nc1nc2ccc(S(=O)c3ccccc3)cc2[nH]1", "note": "(stereo not drawn)", "values": [{"measurement": "max response", "setting": "[5]", "result": 20.6, "unit": "%"}]}
{"smiles": "NC(=O)c1ccc2[nH]ccc2c1", "values": [{"measurement": "outcome", "setting": "[1]", "result": "inactive"}, {"measurement": "outcome", "setting": "[2]", "result": "inactive"}, {"measurement": "outcome", "setting": "[3]", "result": "inactive"}, {"measurement": "outcome", "setting": "[4]", "result": "inactive"}, {"measurement": "max response", "setting": "[5]", "result": 11.4, "unit": "%"}]}
{"smiles": "COCCCOc1cc(C[C@@H](C[C@H](N)[C@@H](O)C[C@H](C(=O)NCC(C)(C)C(N)=O)C(C)C)C(C)C)ccc1OC", "values": [{"measurement": "max response", "setting": "[5]", "result": 13.7, "unit": "%"}]}
{"smiles": "CC(C)OC(=O)OCOP(=O)(CO[C@H](C)Cn1cnc2c(N)ncnc21)OCOC(=O)OC(C)C", "values": [{"measurement": "max response", "setting": "[5]", "result": "5.62% and 30.5%"}]}
{"smiles": "O=C(O)c1cn(C2CC2)c2cc(N3CCNCC3)c(F)cc2c1=O", "values": [{"measurement": "max response", "setting": "[5]", "result": 4.49, "unit": "%"}]}
